The text below walks through data of PubChem BioAssay AID1850 (Southern Research Specialized Biocontainment Screening …, 2009).

Several values for one entry are separate records, joined by “and”; a condition that tells them apart may be missing. Identical values can stand only once. Out of some 310,000 compounds screened, about 1,000 (0.32%) were called active. The list is a sample of the results. Measured potencies and affinities stand elsewhere. Unmarked numbers belong to inactive results. No rule for the calls is given here.

The experiment in a line: PhoP regulon inhibitors, Salmonella typhi PhoP promoter GFP reporter, confirmatory (AID 1850).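 Also: 0% = induced wells with vehicle and 100% = uninduced wells.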 The settings on record: fluorescence, 4 h, at 50 µM, hits give high values.
The term inhibition denotes the relative decrease from the control value, in per cent. For the compound `COc1ccc(-c2nc(CS(=O)(=O)CC(=O)Nc3cccc(C(C)=O)c3)c(C)o2)cc1`, the inhibition is -8.19%. As for `CC(=O)c1ccc(O)c(CSc2nncn2C)c1`, the figure is -0.79%.

For the compound `COC(=O)C1=C(C)N(Cc2ccccc2)C(=NCc2ccc(OC)cc2)N[C@H]1c1cccc(F)c1`, the inhibition is 10.3%. For `COC(=O)C1=C(C)N(Cc2ccccc2)C(=NCc2ccccc2)N[C@H]1c1cccc(F)c1`, the inhibition was -0.78%. For the compound `CCCNC(=O)c1cc(-c2ccccc2)c(N2CCCCC2)s1`, the inhibition is 9.44%. As for `CCCCc1ccc(NC(=O)CSc2nc(=O)n(CCN(C)C)c3c2CCC3)cc1`, the figure is 11.9%; as for `Cc1cccc(NC(=O)c2cc(S(=O)(=O)N(C)c3ccc(F)cc3)ccc2Cl)n1`, 8.42%. The same measure for `c1ccc(Nc2ccccn2)nc1`: -2.23%.

`Oc1ccccc1Nc1ccccn1`: the inhibition is -1.96%. As for `Cc1ccc(S(=O)(=O)N2CCC(C(=O)O)CC2)cc1`, the inhibition was -0.71%. As for `CCOCCCn1c(=S)[nH]c2cc(C(=O)NCCc3ccc(OC)c(OC)c3)ccc2c1=O`, the figure is 3.11%; as for `CCCC(CCC)C(=O)Nc1ccc2c(c1)N(C(=O)CN1CCN(C)CC1)c1ccccc1CC2`, 5.91%. As for `C/C(=C\C(=O)c1ccccc1)Nc1ccc(O)cc1`, the inhibition is -9.8%. The same measure for `COC(=O)/C(=C\C(=O)c1ccccc1)Nc1ccc(OC)cc1`: -7.68%; for `Cc1ccc(NC(=O)NNC(=O)c2ccccc2)cc1`: 1.31%. As for `Cc1ccc(NC(=O)c2ccccc2)cc1`, the figure is -5.33%; as for `O=C(NCc1ccc(Cl)cc1)N1CCc2ccccc2C1`, 2.15%. Consider `COc1ccc2c(c1)CC/C(=C\c1ccc(C)o1)C2=O`, for which the inhibition is -3.7%. The same measure for `CC1Cc2ccccc2N1Cc1nc2scc(-c3cccs3)c2c(=O)[nH]1` (centres undefined): 0.2%; for `CC1CC(C)CN(C(=O)COC(=O)c2ccc[nH]c2=O)C1` (centres undefined): -8.36%; for `O=C(OCC(=O)N1CCOCC1)c1ccccc1O`: 5.57%. `CCCC(=O)N1CCN(c2nc3ccccc3s2)CC1`: the inhibition was -3.88%. The same measure for `Cc1ccc2c(Cl)cc(Cl)c(OCC(=O)NC(C)(C)C)c2n1`: -16.9%. As for `Cc1ccc2c(Cl)cc(Cl)c(OCC(=O)N(C(C)C)C(C)C)c2n1`, the figure is -1.43%; as for `COc1cccc(C(=O)NC2CCCc3ccccc32)c1OC` (centres undefined), -9.26%. As for `CS(=O)(=O)N(CCc1ccccc1)CC(=O)N1CCN(c2ccccc2)CC1`, the figure is -4.94%. In the case of `COc1ccc(CCNC(=O)COC(=O)C23CC4CC(CC(C4)C2)C3)cc1`, the inhibition was -12.8%.

As to `CCc1ccccc1NC(=S)N1CCCCCC1`, the inhibition is -5.25%. As for `O=C(Cn1cncn1)N/N=C/c1ccccc1Cl`, the inhibition was -13.1%. Take `O=C(Cn1cncn1)N/N=C/c1cccc2ccccc12`: the inhibition was -7.61%.

Regarding `Cc1cc([N+](=O)[O-])nn1CC(=O)N/N=C/c1ccccc1Br`, the inhibition was 13.2%. As for `Cc1cc([N+](=O)[O-])nn1CC(=O)N/N=C/c1ccc(O)cc1O`, the figure is 18.8%; as for `O=C(NCC1CCCO1)c1cccc(Oc2ccccc2)c1` (centres undefined), -8.15%; as for `Brc1cccc(C=Nc2cccc3ncccc23)c1`, -0.83%. The same measure for `Oc1c(Br)cc(Br)cc1C=Nc1cccnc1`: 7.09%; for `Cc1cccc(N=Cc2cc(Br)cc(Cl)c2O)c1`: 10.7%; for `O=C(O)c1ccccc1N/N=C/c1cc(Br)cc(Br)c1O`: 5.52%. The same measure for `O=C(O)c1cccc(N/N=C/c2cc(Br)cc(Br)c2O)c1`: -6.95%; for `CN(C)c1ccc(C(=O)N/N=C/c2cc(Br)cc(Br)c2O)cc1`: -1.06%. For the compound `Cc1onc(-c2ccccc2Cl)c1C(=O)Nc1ccccc1C(N)=O`, the inhibition is 7.75%. The same measure for `O=C(Nc1nnc(-c2ccc(F)cc2)s1)c1ccco1`: 2.98%. The same measure for `O=C(O)/C(=C\c1cccs1)c1ccc(F)cc1`: -11.8%; for `CNC(=O)C1C2C=CC3(O2)C1C(=O)N(CCOC)C3C(=O)NCc1ccc(OC)cc1` (centres undefined): 16.8%; for `CC1CCCCC1NC(=O)CN(C)S(=O)(=O)c1cccc2cccnc12` (centres undefined): 10.4%. The same measure for `CC(=O)c1c(C(C)=O)c(C)n(-c2ccc(N)c(C)c2)c1C`: -3.65%; for `Cc1ccc(C)c(/C=C/C(=O)c2ccccc(=O)c2O)c1`: -3.4%; for `Cc1ccc(/C=C/C(=O)c2ccccc(=O)c2O)c(C)c1`: -6.97%. In the case of `CCC(C)NC(=O)CSc1nc2ccc(N3CCOCC3)cc2c(=O)n1CCc1ccccc1` (centres undefined), the inhibition was -0.99%.

On to `Cc1cc(C(=O)N/N=C/c2c(C)n(C)c3ccccc23)n[nH]1`, for which the inhibition is -9.94%. The same measure for `O=C(O)[C@@H]1CC(O)CN1C(=O)CCc1c[nH]c2ccccc12` (some centres undefined): 6.6%. For the compound `CN(C)CC/C=C1/c2ccccc2Sc2c(O)cc(Cl)cc21`, the inhibition is 14.1%.

On to `CN(C)CC/C=C1\c2cc(F)ccc2CSc2ccccc21`, for which the inhibition was 1.61%. The same measure for `CN(C)CC/C=C1/c2ccc(F)cc2Sc2ccc(Cl)cc21`: -10.8%; for `COc1cc(Cl)cc2c1Sc1ccccc1/C2=C/CCN(C)C`: -4.02%.

Take `CN(C)CC/C=C1/c2cc(F)ccc2CSc2ccc(F)cc21`: the inhibition is -7.52%. The same measure for `CN(C)CC/C=C1/c2ccccc2Sc2ccc(Cl)cc21`: 21%. As for `COc1cc2c(cc1Cl)/C(=C\CCN(C)C)c1ccccc1S2`, the inhibition was 2.09%.

As to `CN(C)CC/C=C1\c2cc(Cl)ccc2Sc2cc(F)c(F)cc21`, the inhibition was 10.9%.

`Cc1cccc(OCCCC(=O)Nc2ccc(S(N)(=O)=O)cc2)c1`: the inhibition was -6.31%. As for `CCCCCCSc1ccc(-c2nc3ccccn3c2NCCCC)cc1`, the figure is -1.64%; as for `CC(C)CC(=O)c1c[nH]c(C(=O)NCCCN2CCOCC2)c1`, 0.393%. In the case of `CCc1nnc(NC(=O)C=C(C)C)s1`, the inhibition was -12.1%. As for `O=C(CSc1nccn1-c1ccccc1)NCc1ccc(F)cc1`, the figure is 5.7%; as for `Cc1cc(C)cc(NC(=O)N2CCC(NC(=O)c3ccco3)CC2)c1`, -4.45%. As for `COc1cc(C2(O)CCCCC2C)cc(OC)c1OC` (centres undefined), the figure is 0.64%; as for `CC(C)C(C(=O)NCc1ccco1)N(Cc1ccco1)C(=O)CNS(=O)(=O)c1ccc(F)cc1` (centres undefined), -1.96%. Take `COc1ccc(Cl)cc1NC(=S)NCc1cccs1`: the inhibition was -1.43%. The same measure for `Cc1ccc(NC(=O)c2cc(NC(=O)C3CC=CCC3C(=O)O)ccc2N2CCOCC2)cc1` (centres undefined): -15.3%; for `C/C(=N\NC(=O)c1ccc(F)cc1)c1ccc(NC(=O)Cc2ccccc2)cc1`: -10.7%. `Oc1ccccc1Nc1nc(NCC2CCCO2)c2ccccc2n1` (centres undefined): the inhibition is 19.4%. The same measure for `Oc1ccc(Cl)cc1Nc1nc(NCC2CCCO2)c2ccccc2n1` (centres undefined): 3.79%; for `COc1ccccc1Nc1nc(NCC2CCCO2)c2ccccc2n1` (centres undefined): 29.6%.

On to `COc1ccc(-c2cc(C(=O)NCC3CCCO3)c3ccccc3n2)c(OC)c1` (centres undefined), for which the inhibition is -4%.

In the case of `c1ccc2c(NCC3CCCO3)nc(N3CCOCC3)nc2c1` (centres undefined), the inhibition is 0.7%.

As to `Oc1ccccc1-c1nc(NCC2CCCO2)c2ccccc2n1` (centres undefined), the inhibition is -0.56%. As for `COc1cccc(-c2nc(NCC3CCCO3)c3ccccc3n2)c1O` (centres undefined), the figure is 0.02%; as for `COc1ccc(S(=O)(=O)Nc2nc3ccccc3nc2NCC2CCCO2)cc1` (centres undefined), -1.23%; as for `O=C1CN=C(c2ccc[nH]2)c2cc(Cl)ccc2N1`, -4.67%. The same measure for `COC(=O)C1SCC2C(=O)N(Cc3cccc(C)c3)CC(=O)N21` (centres undefined): 0.26%; for `CN1C(=S)SC(C)(C)C1(C)NO` (centres undefined): -6.1%. Consider `O=C(CSc1nccn1Cc1ccccc1)Nc1ccccc1`, for which the inhibition was -2.04%. Consider `CN(C)N1C(N)=C(C#N)C(c2ccc3c(c2)OCO3)C2=C1CC(C)(C)CC2=O` (centres undefined), for which the inhibition was -10.5%. The same measure for `CC(C)Oc1ccc(-c2nc(NCC3CCCO3)c3ccccc3n2)cc1` (centres undefined): -13.6%; for `c1ccc(-c2nc(NCC3CCCO3)c3ccccc3n2)nc1` (centres undefined): 2.1%; for `O=C(CN1CCN(c2ccc([N+](=O)[O-])cc2Cl)CC1)N1CCOCC1`: 2.81%.

`CC[N+](C)(C)CCN(Cc1ccc(Cl)cc1)c1ccccn1`: the inhibition is 1.18%. As for `COc1ccc(CN(CCN(C)C)c2ccccn2)cc1`, the figure is -13% and 6.04%. With `CCC(=O)N1CCc2cc(S(=O)(=O)NC(Cc3ccccc3)C(=O)O)ccc21` (centres undefined), the inhibition is -1.37%. On to `Cc1nc(C(=O)NCCCO)cc2c1[nH]c1ccccc12`, for which the inhibition was -6.79%.

As for `Cc1ccc(S(=O)(=O)N(CC(=O)NCc2ccncc2)Cc2ccc(F)cc2)cc1`, the inhibition was 3.98%. Take `NC(=S)N/N=C/c1c[nH]c2ccc(OCc3ccccc3)cc12`: the inhibition was -7.88%. Take `COc1ccc2[nH]cc(/C=N/NS(=O)(=O)c3ccc(C)cc3)c2c1`: the inhibition was 15.2%.

For `CSc1cccc(NC(=O)CCCOc2ccc(Cl)cc2C)c1`, the inhibition was -5.44%. As for `CCN(CC)CCNCc1cc(Br)ccc1OCC(=O)NCc1ccccc1`, the figure is -28.2%.

Take `CCCNCc1cc(Br)ccc1OCC(=O)NCCc1ccccc1`: the inhibition is -3.03%. With `CCOc1ccccc1CNC(=O)Cn1ccc2cc(S(=O)(=O)N3CCCC3)ccc21`, the inhibition was 3.38%. As for `Cc1c(C(=O)NC(Cc2ccccc2)c2nc3ccccc3[nH]2)cccc1[N+](=O)[O-]` (centres undefined), the inhibition was -6.76%. The same measure for `O=Nc1c(O)[nH]c2c(F)cccc12`: -3.73%.

As for `O=Nc1c(O)n(Cc2ccccc2)c2ccccc12`, the inhibition was -9.56%.
